A selection: hits, their analogues and other compounds. The true share with any hit is near 21%.
NS1 function inh = inhibitors of influenza NS1 protein function; Potency, µM (top dose mostly 46.1 µM); 0.4% of 270,000 active; AID 2326; calls by dose curve; further: actives are rising curves; nearly all actives have a fitted effect of over 50% in size
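Growth recovery, yeast-based: influenza A NS1 expressed in S. cerevisiae causes slow growth, and suppressors are detected by OD600. The parent strain without NS1 is used as positive control.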
FBPA Giardia inh = inhibitors of Giardia lamblia fructose-1,6-bisphosphate aldolase; A8B2U2; purified Giardia FBPA; Potency, µM (highest dose often 59.6 µM), most hits filed as inhibitors; 0.71% of 290,000 active; AID 2451; further: nearly all actives have a fitted effect of over 55% in size
Target sequence (A8B2U2 whole entry, looked up): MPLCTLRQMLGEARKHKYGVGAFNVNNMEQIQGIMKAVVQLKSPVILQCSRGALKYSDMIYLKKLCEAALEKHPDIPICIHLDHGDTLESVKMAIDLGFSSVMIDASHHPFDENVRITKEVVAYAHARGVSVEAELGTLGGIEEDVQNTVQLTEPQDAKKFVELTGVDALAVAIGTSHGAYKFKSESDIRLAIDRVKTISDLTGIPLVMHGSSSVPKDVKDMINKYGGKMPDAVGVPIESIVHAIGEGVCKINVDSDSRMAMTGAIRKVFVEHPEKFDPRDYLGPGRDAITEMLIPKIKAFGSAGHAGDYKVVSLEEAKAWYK
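40 nM FBPA preincubated 10 min at RT with compound (up to 57.5 uM final), then substrate plus GAPDH/TPI/NAD/arsenate coupling and diaphorase/resazurin added. Fluorescence read after 20 min at RT, 525/598 nm.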
Shiga inhibitor = Shiga toxin inhibition; Vero cells, Shiga toxin protein synthesis inhibition reporter; inhibition, % at 38.7 µM; 9.2% of 290,000 active; in the data active means inhibition mostly above about 28%, no sharp cut-off; inactive means mostly below about 43%
Pf growth 48h = inhibits P. falciparum growth in the first generation, 48 h; P. falciparum luciferase growth in erythrocytes, 48 h; AID 504832; 5.9% of 310,000 active; Potency, µM (top dose mostly 28.7 µM), most hits filed as inhibitors
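Luminescence readout; reporter = integrated firefly luciferase in P. falciparum. RBC culture at 2% hematocrit, 0.1% parasitemia final, 37 C/5% CO2; decreased signal taken as growth inhibition.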
Cycloheximide cs = counter-screen hit for Shiga toxin inhibitors, cycloheximide. max response, %. 12% of 300,000 active. cell reporter, cycloheximide protein synthesis inhibition counterscreen; in the data active means max response mostly above about 13%, no sharp cut-off; inactive means mostly below about 14%; further: read at 38.3 µM for the half of the compounds with a filed dose
Pf growth 96h = inhibits malaria parasite growth, 96 h | P. falciparum luciferase reporter growth, 96 h | Potency, µM (series often up to 28.7 µM), usual class: inhibitors | 6.9% of 320,000 active | AID 504834
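Plates of compound plus infected erythrocytes (2% hematocrit, 0.05% parasitemia final) incubate 96 hours, 37 C, 5% CO2. Detection reagent added; reduced luminescence from the parasites' luciferase reporter flags inhibition.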
Each line names hits and unclear results; the compound was inactive in the other large screens. Unless noted, the call rests on the fitted dose curve; in most records, active means well fitted curve in the direction sought with a large enough effect; inconclusive means small, poorly fitted or top-dose-only effect, or another doubt; inactive means no such curve, though single readings can be large; an effect the other way counts as inactive or inconclusive.

CC(=NCc1ccncc1)C1=C(O)c2ccccc2C1=O	Shiga inhibitor 76, Cycloheximide cs 18 (no result: Pf growth 96h)
Cc1c(C(=O)Nc2ccccn2)oc2ccccc12	Shiga inhibitor 109, Cycloheximide cs 47
C#CCOCCOCCOCCNc1nc(N2CCN(C(=O)[C@H](Cc3ccc(O)cc3)n3cc([C@@H](N)C(C)CC)nn3)CC2)nc(N2CCN(C(=O)[C@H](Cc3cc4ccccc4[nH]3)n3cc([C@@H](N)Cc4ccc(O)cc4)nn3)CC2)n1 (stereo partly specified)	Pf growth 48h 10µM, Pf growth 96h inconclusive
O=C1NC(=O)N(c2ccccc2)C(=O)/C1=C/c1ccoc1	none (no result: NS1 function inh)
COc1ccccc1N1CCN(C(=O)Cn2nc3n(C)c4ccccc4n3c(=O)c2=O)CC1	Pf growth 96h inconclusive
OCC1CCCN(c2ncnc3scc(-c4ccccc4)c23)C1 (stereo unspecified)	Pf growth 48h inconclusive, Pf growth 96h inconclusive (no result: NS1 function inh)
CCOc1cc(N2CCOCC2)c(OCC)cc1NC(=O)Cc1cccc(OC)c1	Pf growth 48h inconclusive, Pf growth 96h inconclusive
N#Cc1cc2sc3nc4ccccc4n3c2cc1C#N	none (no result: Pf growth 96h)
Cc1ccccc1NC1=C(Cl)C(=O)N(C2CCCCC2)C1=O	Pf growth 48h inconclusive, Cycloheximide cs 13, Pf growth 96h inconclusive
CC(C)CN(C)Cc1c(C(=O)N2CCc3ccccc3C2)nc2ccc(Cl)cn12	Pf growth 48h 7.4µM, Pf growth 96h inconclusive
O=C(Nc1sc2c(c1C(=O)O)CCCCC2)c1cccnc1	none
CC1(C)C2CCC1(C)C(NCC(O)COc1ccc(C#N)cc1)C2 (stereo unspecified)	FBPA Giardia inh inconclusive, Pf growth 96h 4.1µM (no result: Pf growth 48h)
COc1ccc(CCN2CC(C(=O)NCc3ccccc3)CCC2=O)cc1 (stereo unspecified)	none (no result: FBPA Giardia inh)
CC(C)C(=O)Nc1ccc(NC(=O)CCc2ccccc2)cn1	Pf growth 96h inconclusive
CC(C)OCCCNC(=O)c1cn(C)c2ccc(S(=O)(=O)N(C)C3CCCCC3)cc2c1=O	Pf growth 96h inconclusive (no result: FBPA Giardia inh)
Cc1ccc(C(=O)NNC(=S)NC(=O)COc2ccccc2)cc1	FBPA Giardia inh inconclusive (no result: Pf growth 96h)
CCOC(=O)N1CCN(Cc2nc3c(c(=O)[nH]c(=O)n3C)n2Cc2cc(C)ccc2C)CC1	Pf growth 48h 13µM
c1ccc(-c2cccc(N3CCC4(CCNCC4)CC3)c2)cc1	none (no result: NS1 function inh, Shiga inhibitor, Pf growth 48h, Cycloheximide cs, Pf growth 96h)
CCN(CC)Cc1c(O)ccc2occ(C(=O)c3ccccc3)c12	Shiga inhibitor 78.0, Cycloheximide cs 39.1, Pf growth 96h inconclusive
OC(c1ccc(Cl)cc1)(c1cncnc1)c1ccccc1Cl (stereo unspecified)	none (no result: NS1 function inh, Pf growth 48h, Pf growth 96h)
O=C(NCCC1=CCCCC1)C1COc2ccccc2O1 (stereo unspecified)	Shiga inhibitor 54, Cycloheximide cs 20
O=C(Nc1ccccc1)Nc1nccs1	Shiga inhibitor 45, Cycloheximide cs 38
Cc1ccc(NC(=O)c2cccnc2)cc1S(=O)(=O)N(C)C	none (no result: NS1 function inh)
CCOC(=O)c1cnc2ccc(C)cc2c1Sc1ccccc1	Shiga inhibitor 62, Pf growth 48h inconclusive, Cycloheximide cs 34, Pf growth 96h inconclusive
CC(/C=N/NC(=O)c1cnccn1)=C\c1ccco1	FBPA Giardia inh inconclusive, Cycloheximide cs 31.8
CC(C)(C)C1CCCCC1NC(=O)c1ccncc1 (stereo unspecified)	none
CC(C)n1nnnc1SCC(=O)N1CCN(Cc2ccc3c(c2)OCCO3)CC1	Pf growth 48h 12µM, Pf growth 96h 10µM (no result: NS1 function inh, FBPA Giardia inh, Shiga inhibitor, Cycloheximide cs)
CCC(C)(C)NC(=O)/C=C/c1ccc(OC)c(S(=O)(=O)N2CCOCC2)c1	Pf growth 96h inconclusive
COc1ccc(NC(=O)CCn2cc(C)c3ccccc32)cc1	Shiga inhibitor 56, Cycloheximide cs 48
N#Cc1nc(-c2ccccc2Cl)oc1N1CCCCC1	Shiga inhibitor 128.7, Cycloheximide cs 24.1
CC(NC(=O)c1cccc(OC2CCN(C(=O)C3CC3)CC2)c1)c1ccc(F)cc1 (stereo unspecified)	Pf growth 96h inconclusive
CCOC(=O)N1CCN(C(=O)CSc2nnc(-c3cc(OC)cc(OC)c3)o2)CC1	Pf growth 96h inconclusive
Cc1cc(C)c2c(=O)[nH]c(SCC(=O)c3ccc(C)c(C)c3)nc2n1	none (no result: NS1 function inh)
CC[C@H](C)[C@H](NC(=O)[C@@H](NC(=O)CNC(=O)[C@@H](N)CC(C)C)[C@@H](C)O)C(=O)N1CCC[C@H]1C(=O)NCC(=O)O	none (no result: NS1 function inh, Pf growth 48h, Pf growth 96h)
CC(C)CC(c1nnnn1CC1CCCO1)N1CCN(c2nc3ccccc3s2)CC1 (stereo unspecified)	Pf growth 48h inconclusive
Cc1cc(=O)[nH]c(SCC(=O)Nc2nc3ccccc3s2)n1	none (no result: NS1 function inh)
